“And” between values parts separate entries of the source, which are not always exact repeats. Equal values may be shown once. About 79,000 compounds went through this panel and 15% of them were active in at least one assay; those are over-represented in the sample as a whole. A structure can be active in one record and inactive in another. The source made the active and inactive calls. Rule as the data show it: active = growth inhibition above about 70%; inactive = the rest.
Assays:
[1] = NCI Yeast Anticancer Drug Screen. Data for the rad50 strain (AID 155);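 also: 0% = growth of vehicle-only cultures of the same strain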; details: S. cerevisiae rad50 strain growth inhibition; at 50.0 µM; stronger effect = higher value
Procedure, shortened: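 Inhibition values express reduced yeast growth in compound-treated cultures relative to vehicle-treated controls.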

[2] = NCI Yeast Anticancer Drug Screen. Data for the mec2-1 strain (AID 157); details: S. cerevisiae mec2-1 strain, at 50.0 µM, stronger effect = higher value
Procedure, shortened: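 Growth inhibition is read against vehicle-treated controls after compound exposure of the mec2-1 yeast strain, which is defective in DNA damage repair or cell cycle control.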

[3] = NCI Yeast Anticancer Drug Screen. Data for the sgs1 mgt1 strain (AID 161);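 also: 0% = growth of cultures given vehicle only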; details: S. cerevisiae sgs1 mgt1 strain, at 50.0 µM, stronger effect = higher value
Procedure, shortened: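 Yeast cells carrying a defined DNA-repair defect were exposed to test compounds. Growth inhibition was measured relative to vehicle-treated controls.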

[4] = NCI Yeast Anticancer Drug Screen. Data for the cln2 rad14 strain (AID 165);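 also: 0% = growth equal to vehicle treated cultures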; details: S. cerevisiae cln2 rad14 strain, at 50.0 µM, stronger effect = higher value
Procedure, shortened: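 Growth inhibition, relative to vehicle-treated controls, is the read-out. The test organism is a yeast strain with defined genetic alterations, cln2 rad14.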

[5] = NCI Yeast Anticancer Drug Screen. Data for the bub3 strain (AID 167); details: S. cerevisiae bub3 mutant strain, at 50.0 µM, stronger effect = higher value
Procedure, shortened: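 Steps: expose the mutant yeast strain to compound; grow alongside vehicle-treated cultures; measure growth; express inhibition against the vehicle cultures.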

[6] = NCI Yeast Anticancer Drug Screen. Data for the mlh1 rad18 strain (AID 175); details: S. cerevisiae mlh1 rad18 strain growth inhibition; at 50.0 µM; stronger effect = higher value
Procedure, shortened: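 Cells of a genetically altered yeast strain, deficient in DNA damage repair, were treated with compound. Their growth was then compared with that of vehicle-treated cultures to give inhibition.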

Measured: growth inhibition

CC1(C)CC(N)C(=O)c2ccccc21 (centres undefined)
inactive: [1] 7.25% | [2] -20.6% | [3] -5.6% | [4] 14.2% | [5] -4.4% | [6] 29%

C[N+](C)(C)CC1CCC(C[N+](C)(C)C)C1=NO (centres undefined)
inactive: [1] -16.3% | [2] 11.1% | [3] 4.2% | [4] 13.2% | [5] 9.75% | [6] -15.5%

O=C(O)CCCNSc1ccccc1[N+](=O)[O-]
active: [1] 71.2% | [3] 73% | [6] 72%
inactive: [2] 44.5% | [4] 48.9% | [5] 68.4%

O=C(O)CCCC1CCCCC1.[Ni]
inactive: [1] -6.95% | [2] 14.8% | [3] -2.1% | [4] 16% | [5] -10.8% | [6] -18.6%

CN(Cc1cnc2nc(N)nc(N)c2n1)c1ccc(C(=O)NC(CCC(=O)NCC(P(=O)(O)O)P(=O)(O)O)C(=O)O)cc1 (centres undefined)
inactive: [1] -12.6% | [2] -28.2% | [3] -28.9% | [4] -28.1% | [5] -15.8% | [6] -20.1%

O=C([O-])C[OH+]c1ccc(Cl)cc1Cl.O=C([O-])C[OH+]c1ccc(Cl)cc1Cl.[Ni+2]
inactive: [1] 10.3% | [2] 21.6% | [3] 18.9% | [4] 3.1% | [5] 3.85% | [6] 41.5%

CCN1C2CCC1CC(=O)C2
inactive: [1] 0.95% | [2] 5.9% | [3] -5.7% | [4] -11.9% | [5] -14.2% | [6] 7.85%

CCC(Br)(CC)C(N)=O
inactive: [1] -33.5% | [2] -5.4% | [3] -26.1% | [4] -89.7% | [5] -28.1% | [6] -27.9%

CCN(CCCl)c1cc(CN(C)C)cc(NC(=O)c2ccc(C(=O)Nc3ccccc3)cc2)c1
inactive: [1] 0.7% | [2] -18.4% | [3] 5% | [4] 26.2% | [5] 23.9% | [6] 12.4%

CC(=O)CC(C)=O.CC(=O)CC(C)=O.CC(=O)CC(C)=O.[Sm]
inactive: [1] 53% | [2] 13.8% | [3] 37.1% | [4] 31.9% | [5] 9.1% | [6] 33.8%

CCCCCCCCCCCCCCCC[As]1c2ccccc2Nc2ccccc21
active: [4] 81.3%
inactive: [1] 4.4% | [2] 16.7% | [3] 7.05% | [5] 7.45% | [6] 28.5%

CC1N=NNN1C (centres undefined)
inactive: [1] -1.8% | [2] -9.7% | [3] -2.3% | [4] -5.9% | [5] 8.75% | [6] -8.65%

Cc1c[n+]2ccc3ccccc3c2c2ccccc12
inactive: [1] -3.9% | [2] -10.9% | [3] -8.65% | [4] -78.2% | [5] -3.2% | [6] -11.7%

c1cc2c(cc1C1OCC3C(c4ccc5c(c4)OCO5)OCC13)OCO2 (centres undefined)
inactive: [4] 44.4% and 34.4% | [6] 67% and 31.7%
75.1% (active) and 30.8% (inactive): [1]
81.5% (active) and 54.3% (inactive): [5]
82.5% (active) and 57.4% (inactive): [3]
74.6% (active) and -0.05% (inactive): [2]

COC(=O)C1=C(C)N2CCCOC2(C)C(C(=O)OC)C1c1cccc(Cl)c1 (centres undefined)
inactive: [1] 61.4% | [2] 16.6% | [3] 40.5% | [4] 29.1% | [5] 44.4% | [6] 61.5%

ClCCN(CCCl)Cc1c2ccccc2cc2c1ccc1ccccc12
inactive: [1] 48.5% | [2] 9.2% | [3] 46.8% | [4] -38.3% | [5] -2.5% | [6] 65.5%

CSP(=S)(SC(C)C)SC(C)C
inactive: [1] 13.7% | [2] 5.75% | [3] 13.2% | [4] 3.8% | [5] 0.5% | [6] 29.3%

N#C[C@H](OC1OC(COC2OC(CO)C(O)C(O)C2O)C(O)C(O)C1O)c1ccccc1 (some centres undefined)
inactive: [1] -34.5% | [2] -34.6% | [3] -20.6% | [4] -1.3% | [5] -29.1% | [6] -28.1%

C1CSCCO1.[Cu+2].[O-][Cl+3]([O-])([O-])O
inactive: [1] -7.6% | [2] -10.6% | [3] -0.4% | [4] -36.8% | [5] -37% | [6] -13.8%

CC(C)C(NC(=O)CCl)C(=O)O (centres undefined)
inactive: [1] -9.2% | [2] -0.2% | [3] 5.75% | [4] -11.4% | [5] -2.55% | [6] 0.3%

Cc1ccc(NC(=O)C(=O)C2C(=O)NC(=O)NC2=O)cc1C
inactive: [1] -4.9% | [2] -14.3% | [3] -34.6% | [4] 3.85% | [5] -19.9% | [6] -23.2%

COCCOC(=O)CCl
inactive: [1] -4.35% | [2] 0.4% | [3] 10.9% | [4] 0.45% | [5] -0.7% | [6] 25.5%

CC12CCC3C(CC=C4CC(=O)CCC43CCO)C1CCC2Oc1ccccc1 (centres undefined)
inactive: [1] 5.3% | [2] -11.9% | [3] -2.45% | [4] 16.4% | [5] 23.7% | [6] 13.3%

O=c1c2ccccc2sc2c1c(N(CCCl)CCCl)cc1ccccc12
inactive: [1] 39.2% | [2] 5.5% | [3] 20.1% | [4] 17.5% | [5] -5.85% | [6] 18.8%

CC1(C)CN=C(Nc2ccc(F)cc2)S1
inactive: [1] 2.55% | [2] 0.6% | [3] -17.9% | [4] 19.3% | [5] -17.1% | [6] -21.8%

N=C(N)c1nn[nH]n1
inactive: [1] -18.9% | [2] -5.25% | [3] -19.8% | [4] 1.75% | [5] -7.05% | [6] -27.3%

CCCCCCC(=O)O[C@H]1CC[C@H]2[C@@H]3CCC4C/C(=N/NC(=O)c5cccc6c(=O)c7ccccc7[nH]c56)C=C(C)[C@]4(C)[C@H]3CC[C@]12C (some centres undefined)
inactive: [1] 3.1% | [2] -0.85% | [3] 16.6% | [4] 24.7% | [5] 8.45% | [6] -55.3%

CCC(C)C(CC)C(=O)NC(N)=O (centres undefined)
inactive: [1] 4.4% | [2] 4.55% | [3] -11.4% | [4] -1.35% | [5] 8.5% | [6] 0.95%

COc1cc2c(cc1OC)C1CC(OC(=O)c3ccccc3)(c3nccc4cc(OC)c(OC)cc34)CCN1CC2 (centres undefined)
inactive: [1] 26.9% | [2] 13.9% | [3] 20.6% | [4] 4.95% | [5] -0.8% | [6] 32.5%

CCc1ccc(CCN2CCCCC2)nc1
inactive: [1] -24.6% | [2] -21.4% | [3] -21.4% | [4] 6.75% | [5] -15.5% | [6] -1.6%

COc1ccc(CO)cc1
inactive: [1] -1.5% | [2] -10.1% | [3] 11.3% | [4] -12.8% | [5] -17.3% | [6] -13.7%

CC(=O)O[C@H]1CCC2[C@@H]3CC[C@]4(C)CC(=O)C=C[C@]4(C)C3CC[C@@]21C (some centres undefined)
active: [1] 84.7% | [2] 90.5% | [3] 88% | [4] 85.1% | [5] 87.1% | [6] 89.3%

COc1ccc2c3c([nH]c2c1)C(C)N(C)CC3 (centres undefined)
inactive: [1] 16.4% | [2] 1.85% | [3] -10.7% | [4] -5.05% | [5] 43.4% | [6] -16.9%

Cc1cc(-n2c(C)nc3ccccc3c2=O)on1
inactive: [1] -35.1% | [2] -15.7% | [3] -4.15% | [4] -47.5% | [5] 8.9% | [6] 3.75%

CCCCOP(=O)(NCCOC)OCCCC
inactive: [1] -0.05% | [2] 8.05% | [3] -3.1% | [4] 6.9% | [5] 5.25% | [6] 10.2%

NCCN.O=C([O-])C(=O)[O-].O=C([O-])C(=O)[O-].[Co+3].[K+]
inactive: [1] 0.2% | [2] -8.5% | [3] 10.2% | [4] 16.8% | [5] 5.1% | [6] -2.4%

COc1cc2c3cc1Oc1c(OC)c(OC)cc4c1C(Cc1ccc(cc1)Oc1cc(ccc1O)CC3N(C)CC2)N(C)CC4 (centres undefined)
inactive: [1] -18.4% and 5.95% | [2] -30.8% and -27.1% | [3] -9.65% and -29.5% | [4] 12.7% and -14.9% | [5] -0.55% and -12.1% | [6] -10.6% and -41%

O=[N+]([O-])c1cc(Cl)ccc1O
inactive: [1] 0.2% | [2] -5.65% | [3] -6.5% | [4] 14.2% | [5] -7.15% | [6] 3.75%

Nc1cc(N)c([N+](=O)[O-])cc1[N+](=O)[O-]
inactive: [1] 20.8% | [2] 2.8% | [3] 14.1% | [4] 5.75% | [5] 9.8% | [6] 11.3%
